Pf growth 96h: inhibits malaria parasite growth, 96 h; P. falciparum luciferase reporter growth, 96 h; Potency, µM (doses to about 28.7 µM), hits mostly inhibitors; actives 6.9% (n = 320,000); AID 504834
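Parasite growth measured via integrated firefly luciferase reporter in P. falciparum. Infected erythrocytes at 2% hematocrit, 0.05% parasitemia final were treated 96 hours at 37 C under 5% CO2, and luminescence was read.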
Cycloheximide cs: counter-screen hit for Shiga toxin inhibitors, cycloheximide. cell reporter, cycloheximide protein synthesis inhibition counterscreen. actives 12% (n = 300,000). max response, %; in the data active = max response mostly above about 13%, no sharp cut-off; inactive = mostly below about 14%; note: read at 38.3 µM for the half of the compounds with a filed dose
Pf growth 48h: inhibits P. falciparum growth in the first generation, 48 h. P. falciparum luciferase growth in erythrocytes, 48 h. Potency, µM (doses to about 28.7 µM), most hits filed as inhibitors. actives 5.9% (n = 310,000)
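Cell-based growth assay: transgenic P. falciparum expressing firefly luciferase, cultured in red cells within RPMI 1640 containing 0.5% w/v Albumax, 24 mM bicarbonate and gentamycin. A drop in luciferase activity indicates inhibition.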
NS1 function inh: blocks influenza NS1 protein function | Potency, µM (titrated, usually from 46.1 µM) | actives 0.4% (n = 270,000); calls by dose curve; note: actives are rising curves; nearly all actives have a fitted effect of over 50% in size
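S. cerevisiae expressing influenza A NS1, grown in glucose, washed, then diluted 1:100 into pH 6.0 -URA galactose medium with 23 nl compound. Growth recovery read as OD600; NS1-free strain serves as control.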
Shiga inhibitor: blocks Shiga toxin action in Vero cells. Vero cells, Shiga toxin protein synthesis inhibition reporter. AID 2315. inhibition, % at 38.7 µM. actives 9.2% (n = 290,000); in the data active = inhibition mostly above about 28%, no sharp cut-off; inactive = mostly below about 43%
Of the large screens only hits and unclear results are named; the others gave an inactive call; ! = not active in a repeat. Shown are actives, neighbours in structure and some others; about 21% of the full set was active somewhere. Unless noted, calls come from the whole dose curve; as a rule, active = well fitted inhibition curve with a large enough effect; inconclusive = small, poorly fitted or top-dose-only effect, or another doubt; inactive = no such curve, though single readings can be large or run the other way.

CC(=O)OCC(=O)Nc1ccccc1C	none (no result: NS1 function inh)
O=C(COc1ccccc1Cl)Nc1ccc2c(c1)OCCO2	Cycloheximide cs 45, Shiga inhibitor 87
O=C(Nc1ccc2[nH]ccc2c1)c1ccc(F)cc1	Cycloheximide cs 13
CC1CCc2nc(NC(=O)C3CC3)sc2C1 (stereo unspecified)	Cycloheximide cs 51, Shiga inhibitor 82 (no result: Pf growth 96h)
C/C(=N\Nc1nccnc1Cl)c1ccc(Br)cc1	Cycloheximide cs 29.7, Shiga inhibitor 77.6
CC(C)n1cc(CN2CCCC(C(=O)Nc3ccccc3Oc3cccnc3)C2)cn1 (stereo unspecified)	none
Cc1ccc(CN2CCN(/N=C/c3ccccc3)CC2)cc1	none
Cc1ccc(/C(=C\CN2CCCC2)c2ccccn2)cc1	Pf growth 96h 13µM!, NS1 function inh inconclusive
Cc1cc(/C=C2\C(=O)NN(c3ccccc3)C2=O)c(C)n1-c1ccccc1O	Cycloheximide cs 34, Shiga inhibitor 46
Nc1ncc(Br)cc1S(=O)(=O)NCCC(=O)NCCc1ccc(Cl)cc1	Pf growth 96h inconclusive, Pf growth 48h inconclusive
CC(C)=CC(=O)Nc1ccc(S(=O)(=O)Nc2ccccn2)cc1	none
C/C(=N\NC(=O)c1ccc2c(c1)OCCO2)c1ccccc1	Cycloheximide cs 21, Shiga inhibitor 52
Fc1ccc(-c2cc(C(F)(F)C(F)F)[nH]n2)cc1	Cycloheximide cs 27, Shiga inhibitor 65
Cc1oc2cc3c(C(=O)OCCN(C)C)c(C)oc3cc2c1C(=O)OCCN(C)C	none (no result: Pf growth 96h, Cycloheximide cs, Pf growth 48h, Shiga inhibitor)
Cc1ccc(-c2csc3ncnc(N4CCN(S(=O)(=O)c5cccs5)CC4)c23)cc1	Pf growth 96h inconclusive, Pf growth 48h 6.57µM (no result: Cycloheximide cs, NS1 function inh, Shiga inhibitor)
CS(=O)(=O)C1=NSC2=NC(=O)/C(=C\c3cccn3-c3ccc(Cl)cc3)C(=N)N21	none
Nc1nc(N)c2cc(Sc3ccc4ccccc4c3)ccc2n1	Pf growth 96h inconclusive, Pf growth 48h 0.0074µM
CC(C)c1ccc(CN(C(=O)c2cc3ccccc3oc2=O)C2CCS(=O)(=O)C2)cc1 (stereo unspecified)	none (no result: Pf growth 96h)
O=C(CCC1CCCN(C(=O)CCC(F)(F)F)C1)NCc1ccc(F)c(F)c1 (stereo unspecified)	none
CC(=O)NCCCOc1ccc([N+](=O)[O-])cc1Cl	Cycloheximide cs 16.5
S=C(NC1CCCCC1)N1CCN(c2ccccn2)CC1	Pf growth 96h 11.7µM
COc1cccc(NC(=S)N2CCC(Cc3ccccc3)CC2)c1	Pf growth 48h inconclusive
COc1ccc(-c2cn[nH]c2-c2ccc(O)cc2O)cc1OC	Pf growth 96h 9.28µM, Pf growth 48h inconclusive
COC(=O)c1cc(OC)c(OC)cc1NC(=S)N1CCN(c2ccccc2)CC1	Pf growth 48h inconclusive
CCCn1cc(SCC(=O)NCC2CCCO2)c2ccccc21 (stereo unspecified)	Cycloheximide cs 24.9, Shiga inhibitor 42.4
Oc1[nH]c(N=C2N=c3ccccc3=N2)c2ccccc12	Pf growth 96h 2.3µM, Cycloheximide cs 35, Shiga inhibitor 60
O=C(NCCC1CCCCN1S(=O)(=O)c1ccccc1)C(=O)NC1CC1 (stereo unspecified)	none (no result: Cycloheximide cs, NS1 function inh, Shiga inhibitor)
O=C(COC(=O)c1ccccc1OCc1ccc(Cl)cc1)NC1CC1	none
Cc1ccc2c(c1)c(C)c(C)n2CC(O)Cn1nc(C)cc1C (stereo unspecified)	Pf growth 48h inconclusive (no result: Pf growth 96h)
COc1cccc(NC(=O)CCSc2ccc3ccccc3n2)c1	Pf growth 96h 6.6µM, Cycloheximide cs 15
Cc1nn(-c2ccccc2)c(C)c1/C=N/NC(=O)c1cc(O)cc(O)c1	Pf growth 96h inconclusive, Pf growth 48h inconclusive
COc1cccc(NC(=O)C(=O)NCc2ccncc2)c1	Cycloheximide cs 29.3, Shiga inhibitor 78.3
Cc1cccc(N/C(=N\S(=O)(=O)c2ccccc2)C(F)(F)F)c1	none
O=[N+]([O-])c1ccc(-c2csc3[n+]2CCS3)cc1	Pf growth 96h 9.3µM (no result: Pf growth 48h)
O=C(NC(=S)Nc1ccc(Cc2ccncc2)cc1)c1ccccc1	Pf growth 96h inconclusive, Cycloheximide cs 36.6
Cc1ccc(S(=O)(=O)N(C)C)cc1NC(=O)COC(=O)/C=C/c1ccc2c(c1)OCO2	Pf growth 96h inconclusive, Cycloheximide cs 17 (no result: NS1 function inh)
C/C(=C\C=C(C#N)C#N)c1cc(C#N)c(N)o1	Pf growth 96h inconclusive, Pf growth 48h inconclusive
OCc1cn(-c2ccccc2)nc1-c1ccc(Br)cc1	Pf growth 96h inconclusive, Cycloheximide cs 32, Shiga inhibitor 33
C=CCc1cccc(/C=N/NC(=O)c2ccccc2OC)c1O	Pf growth 96h inconclusive, Cycloheximide cs 30, Pf growth 48h inconclusive, Shiga inhibitor 135 (no result: NS1 function inh)
COC(CNC(=O)C1CC(=O)N(CCc2ccc(C)cc2)C1)OC (stereo unspecified)	none
Cc1cc(C)n2c(Nc3ccc4c(c3)OCCO4)c(-c3ccccc3)nc2n1	Pf growth 96h inconclusive, Cycloheximide cs 46, Shiga inhibitor 52 (no result: Pf growth 48h)
COC(=O)c1ccc2c(=O)n(Cc3ccc4c(c3)OCO4)c(SCC(=O)N3CCCC3)nc2c1	none
COc1cccc(NC(=S)NN=C2CCCCCC2)c1	Pf growth 96h inconclusive, Cycloheximide cs 26.2, Shiga inhibitor 53.3
Cc1c(CCC(=O)O)c(=O)oc2cc3occ(C(C)(C)C)c3cc12	Pf growth 96h 1.04µM
CC1CCCCC12NC(=O)N(CC(=O)Nc1ccc3[nH]c(=O)[nH]c3c1)C2=O (stereo unspecified)	none (no result: Cycloheximide cs, NS1 function inh, Shiga inhibitor)
COc1ccc2c(C)cc(N3CCOCC3)nc2c1	Cycloheximide cs 26, Shiga inhibitor 52
CC(C)n1nc(C(=O)Nc2cccc(S(=O)(=O)NCc3ccco3)c2)c2ccccc2c1=O	Pf growth 96h inconclusive, Cycloheximide cs 17, Pf growth 48h inconclusive
CCc1ccc(NC(=S)N(CCN(C)C)C(C)c2ccncc2)cc1 (stereo unspecified)	Pf growth 96h inconclusive (no result: NS1 function inh)
O=C(c1ccc(F)cc1)C(Cc1ccccc1)N1CCCCC1 (stereo unspecified)	Cycloheximide cs 34.6, Shiga inhibitor 69.2
CC1=NN(C(=O)COc2cc(C)ccc2C(C)C)C(O)(c2ccccc2)C1 (stereo unspecified)	Pf growth 48h inconclusive
O=C(Nc1ccc(Cl)c(S(=O)(=O)N2CCOCC2)c1)c1cc(-c2ccccn2)nc2ccccc12	Pf growth 96h inconclusive, Pf growth 48h 12µM (no result: NS1 function inh)
COc1ccc(C(=O)NC(C)c2ccccc2)cc1Br (stereo unspecified)	none (no result: NS1 function inh)
CCCC(=O)Nc1nnc(/C=C/c2ccc(OC)cc2)s1	Cycloheximide cs 19
CCC(=O)Nc1ccc(/C(C)=N\NS(=O)(=O)c2ccc(C)cc2)cc1	Pf growth 96h inconclusive
COc1ccc(NC(=O)c2cc3ccc4c5ccccc5[nH]c4c3cc2O)cc1	Pf growth 96h 5.9µM, Pf growth 48h inconclusive
CC(C)c1ccccc1NC(=O)CNCCc1ccc(C(F)(F)F)cc1	Pf growth 96h inconclusive, Pf growth 48h inconclusive
COc1ccc(/C=C/C(=O)c2ccc3c(c2)OCO3)c(OC)c1	Cycloheximide cs 59, Shiga inhibitor 61
CCC(C)NC(=S)N1CCN(C)CC1 (stereo unspecified)	none (no result: NS1 function inh)

Source: PubChem
